S1P2 agonist: S1P2 (human) receptor agonism | O95136 | S1P2-expressing cell line, agonist reporter read-out | activation, % at 4.5 µM | actives 0.46% (n = 97,000); in the data active = activation above about 16%;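 note: 0% = vehicle low control and 100% = maximal reference agonist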
Target sequence (O95136 whole entry, looked up): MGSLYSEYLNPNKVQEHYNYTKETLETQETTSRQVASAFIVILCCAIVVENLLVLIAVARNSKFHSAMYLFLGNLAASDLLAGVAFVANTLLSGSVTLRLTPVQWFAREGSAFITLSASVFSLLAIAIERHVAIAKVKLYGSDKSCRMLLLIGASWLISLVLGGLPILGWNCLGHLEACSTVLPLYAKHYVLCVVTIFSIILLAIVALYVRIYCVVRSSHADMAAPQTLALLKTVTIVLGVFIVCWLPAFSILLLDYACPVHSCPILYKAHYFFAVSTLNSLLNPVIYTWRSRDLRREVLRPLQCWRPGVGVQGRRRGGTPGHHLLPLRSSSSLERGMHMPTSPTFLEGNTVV
GALR2 ag: GALR2 (human) receptor agonism; GALR2-expressing cells, agonist activation read-out; actives 0.48% (n = 140,000); activation, % (test concentration not listed); O43603; in the data active = activation above about 5%, passing the limit was not always enough;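 note: 0% = vehicle buffer wells and 100% = reference agonist at full effect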
MRP reversal: MRP-mediated drug resistance reversal | H69AR cells + 2 uM doxorubicin, CellTiter-Glo, 72 h | differential viability (reversal), % at 10 µM | actives 0.04% (n = 85,000);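 active = viability drop by adding the cancer drug above about 55%, with treated viability meeting a 40% cutoff, limit read from the data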;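 note: viability without doxorubicin minus viability with 2 µM doxorubicin for each compound; larger differential means the compound sensitizes cells more to doxorubicin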
GALR2 blocker: blocks the human galanin receptor 2 | actives 0.39% (n = 140,000) | AID 828 | GALR2-expressing cells, antagonist mode | inhibition, % at 4 µM; in the data active = inhibition above about 27%;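 note: cells stimulated with galanin 1-16 at roughly its EC80; 0% = agonist challenge control and 100% = basal control without agonist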
S1P2 antag: blocks the human S1P2 receptor; cell-based S1P2 antagonist assay, inhibition at 5 uM; inhibition, % at 5 µM; actives 0.21% (n = 97,000); AID 736; O95136; in the data active = inhibition above about 45%;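 note: CRE beta-lactamase reporter cells expressing human S1P2 stimulated with S1P; 0% = agonist at EC80 alone and 100% = agonist plus reference antagonist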
MRP-1 activ: MRP-1 activation | H69AR cells + doxorubicin, viability rescue, CellTiter-Glo | viability increase, % at 10 µM | actives 0.61% (n = 140,000);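 active = viability gain under doxorubicin at or above a set limit, the compound median plus 3 SD, cut at about 4.7% in these data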;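 note: MRP-1 overexpressing cells given doxorubicin 25 µM after compound pretreatment; 18-22 h compound pretreatment then 72 h with doxorubicin before readout; 0% = doxorubicin-only wells and 100% = vehicle-treated cells without doxorubicin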
GALR2 ag confirm: confirmation of human galanin receptor 2 (GALR2) agonists; shares compounds with GALR2 ag; GALR2-expressing cells, agonist activation; activation, % at 5.6 µM; actives 10% (n = 460); AID 864; in the data active = activation above about 8.4%;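 note: 0% = buffer-only vehicle wells and 100% = full reference agonist response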
BLA act counter: counter-screen for GALR2 agonists: beta-lactamase reporter activators | shares compounds with GALR2 ag | CHO NFAT-bla reporter, beta-lactamase FRET activation | activation, % at 5.6 µM | actives 10% (n = 460);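 active = activation above the screen-wide mean activation plus 3 SD, cut at about 8% in these data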;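 note: 0% = DMSO with PBS wells and 100% = thapsigargin positive control wells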
* hit, by the source's call; . = no result shown. The list is not random: actives were taken first. Their share in the collection is about 1.8%.

SMILES	S1P2 agonist	GALR2 ag	MRP reversal	GALR2 blocker	S1P2 antag	MRP-1 activ	GALR2 ag confirm	BLA act counter
CCOC(=O)c1ccc(NC(=S)N2CCSC2c2ccc(Cl)cc2)cc1 (stereo not given)	.	8.8*	.	-22.1	.	-2.2	9.4*	18.1*
N#Cc1cc2c(=O)n3ccccc3nc2n(CCCN2CCOCC2)c1=O	.	8.6*	2.0	1.6	.	0.5	2.6	8.2*
CC(C)(C)C(=O)NC(=S)NNC(=O)c1sc2ccccc2c1Cl	.	100.8*	.	-5.5	.	-5.2	65.5*	107.6*
CS(=O)(=O)N1N=C(c2ccc3nccnc3c2)CC1c1ccccc1 (stereo not given)	-4.9	-2.7	.	5.8	-1.4	-2.0	.	.
CNC1=C(N(C(C)=O)c2ccc(Br)cc2)C(=O)c2ccccc2C1=O	.	-1.1	.	0.7	.	-4.8	.	.
OCCN1CCN(c2ncnc3c2sc2nc(N4CCOCC4)c4c(c23)CCC4)CC1	.	2.4	-2.3	-6.4	.	-3.0	.	.
CN1CCN(S(=O)(=O)c2ccc(Br)c3nsnc23)CC1	-5.8	-3.1	-28.3	-1.8	13.9	-3.8	.	.
CCCn1c(C)nc2c(c1=O)c1nc3ccccc3nc1n2CCc1ccccc1	-3.6	-3.1	25.4	4.4	-1.9	.	.	.
Cc1ccc(SCC(=O)Nc2ccccc2C(=O)O)cc1	-3.2	-0.9	9.3	-11.8	-1.5	-0.5	.	.
Cc1ccc(S(=O)(=O)N(C)CC(=O)OCC(=O)NC(c2ccccc2)c2ccccc2)cc1	.	-2.4	.	-9.6	.	-1.9	.	.
O=c1[nH]cnc2c1cnn2Cc1ccccc1	-3.0	-2.9	10.7	10.6	-9.4	-0.1	.	.
CC(C)NC(=S)NNC(=O)C12CC3CC(CC(C3)C1)C2	-3.5	12.0*	12.9	3.0	-7.1	-0.1	-0.9	-2.4
O=C1CC(N2CCC(c3nc4ccccc4s3)CC2)C(=O)N1 (stereo not given)	-4.3	-3.3	0.2	4.1	-5.8	-1.3	.	.
CC(C)Cn1c(N)c(C(=O)NCC2CCCO2)c2nc3ccccc3nc21 (stereo not given)	13.9	12.0*	-23.0	-0.1	-31.5	-4.4	1.8	3.2
CCOC(=O)c1cc2nc(Nc3ccc(OC)cc3)sc2s1	7.0	10.8	-6.2	3.3	-6.8	-3.4	3.1	6.1
CCOc1ccc(N2C(=O)CC(N3CCC(O)(c4ccc(Br)cc4)CC3)C2=O)cc1 (stereo not given)	-7.3	-2.2	-1.8	3.9	19.8	0.4	.	.
COC(=O)C1=CN(CC2CCCO2)C=C(C(=O)OC)C1c1ccccc1C(F)(F)F (stereo not given)	10.9	11.9*	0.0	-7.9	2.1	-2.9	2.7	8.1
O=C(O)CC1(c2ccccc2)C(=O)c2ccccc2C1=O	.	10.3*	-1.3	20.8	.	-0.5	-1.5	-3.0
CS(=O)(=O)N(CC(=O)N1CCCCCC1)c1ccc(Br)cc1	-2.9	0.0	5.3	-2.2	30.1	-1.7	.	.
C=C(C)Cn1c(SCC#N)nc2ccccc2c1=O	-0.4	-2.6	24.1	-6.8	-19.2	0.2	.	.
N#Cc1cc2c(=O)n3ccccc3nc2n(CCN2CCOCC2)c1=O	.	.	15.8	.	.	.	.	.
O=C(CSCc1cccc(Cl)c1)N1CCN(Cc2ccc3c(c2)OCO3)CC1	0.4	-2.2	0.5	-2.3	3.0	-0.7	.	.
CC(NC(=O)Nc1ccc(Cl)c(Cl)c1)C(c1ccccc1)N1CCOCC1 (stereo not given)	.	8.7*	.	-17.7	.	2.7	6.4	25.1*
Cn1nc(C(F)(F)F)c(C(=O)Nc2ccc(F)cc2F)c1Sc1ccc(C(F)(F)F)cc1	-8.2	-1.8	.	0.7	21.6	-0.3	.	.
CCOC(=S)SCC(=O)Nc1nc(-c2ccc(Br)cc2)cs1	.	16.2*	.	8.4	.	-4.2	5.4	-3.5
SMILES	S1P2 agonist	GALR2 ag	MRP reversal	GALR2 blocker	S1P2 antag	MRP-1 activ	GALR2 ag confirm	BLA act counter
CC1CN(C(=O)Cc2ccc(-c3ccccc3)cc2)CC(C)O1 (stereo not given)	3.6	-1.3	-11.2	-9.0	4.0	0.5	.	.
Nc1c(C(=O)NCc2ccco2)c2nc3ccccc3nc2n1CCc1ccc(F)cc1	13.1	24.1*	-5.8	-13.5	-34.0	-4.9	10.0*	18.3*
Cc1nn(Cc2c(Cl)cccc2Cl)c(C)c1NC(=O)c1sc2ccccc2c1Cl	-0.2	11.5*	.	-4.3	-11.6	0.7	5.5	-0.3
COCCn1c(N)c(C(=O)NCc2cccs2)c2nc3ccccc3nc21	14.0	10.9*	.	-3.1	-33.2	1.0	4.5	10.3*
C/C=C(/C)C(=O)O[C@@H]1[C@H](OC(C)=O)c2c(ccc3ccc(=O)oc23)OC1(C)C	.	1.9	.	0.9	.	-0.2	.	.
CN1C(=O)/C(=C/c2ccccc2OCc2cccc(F)c2)NC1=S	-1.6	146.0*	.	-6.9	-20.2	-0.6	-0.3	-2.9
CCOC(=O)C(NC(=O)c1ccccc1)=C(C)C	-1.8	11.1	-0.6	-1.9	-9.3	-0.1	-1.4	-2.6
COc1ccccc1NC(=O)c1cccs1	-8.5	-1.6	.	7.3	8.8	-0.7	.	.
COc1cc(-c2noc(CCCC(=O)NC3CCCCC3)n2)cc(OC)c1OC	-5.7	25.9*	17.9	-5.1	-3.1	-2.3	-0.5	-0.6
Cc1cccc(N2C(=O)CC(N3CCN(c4ccccc4)CC3)C2=O)c1 (stereo not given)	-0.8	-1.0	-7.2	-2.0	-5.7	-0.2	.	.
CC(=O)Nc1ccc(Sc2ncccc2C(=O)Nc2ccc(OC(F)(F)F)cc2)cn1	-4.7	22.4*	.	-38.2	2.5	-1.9	15.8*	42.9*
C#CC[N+](C)(C)C(C#Cc1ccccc1)CC=C (stereo not given)	-0.2	0.1	.	-12.8	-2.3	-0.6	.	.
CCOC(=O)c1cc(C(=O)OCC)c2ccccn2c1=O	12.1	15.1*	.	-8.0	-23.6	-2.3	1.8	5.9
O=C(COc1ccc(Cl)cc1)NNC(=O)C(=O)N1CCCCC1	-1.9	29.1*	.	0.0	-11.4	3.3	-0.5	-0.3
O=C1c2ccsc2SCCN1Cc1ccc(Cl)cc1Cl	-1.7	-0.5	22.1	-0.7	-7.2	-4.2	.	.
Cn1c(SCC(=O)OCC(=O)c2ccccc2)nnc1-c1cccs1	-4.3	-1.9	-3.6	1.1	14.2	0.3	.	.
COc1ccc(OC)c(CN2CCCC(C(=O)N3CCCCC3)C2)c1 (stereo not given)	0.3	72.1*	-5.7	3.2	15.9	-2.4	-0.3	-2.1
CC1CCCN(c2c([N+](=O)[O-])c(=O)oc3ccccc23)C1 (stereo not given)	-4.2	27.8*	.	-4.7	23.8	-1.0	-0.2	1.3
COc1ccc(NC(=O)C(CC(C)C)NC(=O)c2ccccc2C)cn1 (stereo not given)	-2.6	-1.9	3.1	-9.8	0.8	-1.3	.	.
O=C(Cc1n[nH]c(=O)[nH]c1=O)N/N=C/c1cccc(O)c1	-4.5	14.9*	18.0	2.3	-14.5	1.6	-0.9	-1.8
